Values joined by “and” are separate entries in the source; they are usually repeats but may differ in a detail not shown here. Equal values may be shown once. Some compounds were tested as several samples or in several runs, with calls that do not always agree. Active and inactive are the calls of the source. Entries that show only a call come without a potency. Unless noted, calls come from the whole dose curve; as a rule, active = well fitted curve in the direction sought with a large enough effect in the repeat runs; inconclusive = weak or mixed curves; inactive = no such curve, though single readings can be large; an effect the other way counts as inactive or inconclusive.
What was measured:
[1] = qHTS assay for identifying genotoxic compounds that show differential cytotoxicity against isogenic chicken DT40 cell lines with known DNA damage response pathways - wild type cell line (AID 743012); note: nearly all actives have a fitted effect of over 60% in size
Summary of the method: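 Viability by ATP luminescence (CellTiter-Glo, 30 min RT) after 40 h compound treatment at 37 C/5% CO2, using 300 parental DNA repair-proficient DT40 cells per well.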

[2] = qHTS assay for identifying genotoxic compounds that show differential cytotoxicity against isogenic chicken DT40 cell lines with known DNA damage response pathways - Rev3 mutant cell line (AID 743014); note: nearly all actives have a fitted effect of over 55% in size
[3] = qHTS assay for identifying genotoxic compounds that show differential cytotoxicity against isogenic chicken DT40 cell lines with known DNA damage response pathways - Rad54/Ku70 mutant cell line (AID 743015); note: nearly all actives have a fitted effect of over 60% in size; note: potency is the fitted concentration of half-maximal effect
[4] = qHTS assay to identify small molecule antagonists of the androgen receptor (AR) signaling pathway - cell viability counter screen (AID 743033; note: nearly all actives have a fitted effect of over 45% in size)
[5] = qHTS assay to identify small molecule antagonists of the androgen receptor (AR) signaling pathway using the MDA cell line - cell viability counter screen (AID 743041; note: nearly all actives have a fitted effect of over 45% in size)
Summary of the method: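 Using the breast carcinoma line MDA-kb2 AR-luc, test chemicals were co-incubated with R1881 for 16 h; CellTiter-Fluor reagent, added at 15.5 h, provided a fluorescence measure of live cells.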

[6] = qHTS assay to identify small molecule antagonists of the thyroid receptor (TR) signaling pathway - cell viability counter screen (AID 743064); note: nearly all actives have a fitted effect of over 50% in size; note: potency is the fitted concentration of half-maximal effect
Summary of the method: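 Same-well viability check: GH3.TRE-Luc cells stimulated with 1 nM T3 alongside test compound for 23.5 h, followed by CellTiter-Fluor fluorescence.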

[7] = qHTS assay to identify small molecule antagonists of the thyroid receptor (TR) signaling pathway (AID 743065); note: nearly all actives have a fitted effect of over 55% in size; note: potency is the fitted concentration of half-maximal effect
Summary of the method: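 Antagonism measured as loss of luciferase signal in GH3 cells stably carrying a TRE-luciferase reporter, co-treated with compound and T3 (1 nM final) for 23.5 h at 37 C. Viability was read in the same well by CellTiter-Fluor.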

[8] = qHTS assay to identify small molecule antagonists of the estrogen receptor alpha (ER-alpha) signaling pathway - cell viability counter screen (AID 743074; calls by dose curve; note: nearly all actives have a fitted effect of over 45% in size; note: potency is the fitted concentration of half-maximal effect)
[9] = target: Estrogen receptor (Homo sapiens) (UniProt P03372); test: qHTS assay to identify small molecule agonists of the estrogen receptor alpha (ER-alpha) signaling pathway (AID 743075; calls by dose curve; note: potency is the fitted concentration of half-maximal effect)
[10] = qHTS assay to identify small molecule antagonists of the estrogen receptor alpha (ER-alpha) signaling pathway using the BG1 cell line - cell viability counter screen (AID 743081);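 note: compound given together with 17beta-estradiol as the ER stimulus; nearly all actives have a fitted effect of over 45% in size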; note: potency is the fitted concentration of half-maximal effect
Aromatase (Homo sapiens) = Aromatase (Homo sapiens) (UniProt P11511); test: qHTS assay to identify aromatase inhibitors (AID 743083); note: nearly all actives have a fitted effect of over 55% in size; note: potency is the fitted concentration of half-maximal effect
[11] = qHTS assay to identify aromatase inhibitors - cell viability counter screen (AID 743084);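 note: cells stimulated with testosterone during compound exposure; nearly all actives have a fitted effect of over 55% in size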; note: potency is the fitted concentration of half-maximal effect
[12] = qHTS assay to identify small molecule antagonists of the glucocorticoid receptor (GR) signaling pathway - cell viability counter screen (AID 720693); note: nearly all actives have a fitted effect of over 55% in size; note: potency is the fitted concentration of half-maximal effect
[13] = target: Androgen receptor (Homo sapiens) (UniProt P10275); test: qHTS assay to identify small molecule antagonists of the androgen receptor (AR) signaling pathway (AID 743035; active = well fitted inhibition curve with a large enough effect in the signal ratio in the repeat runs, not every such curve was filed as active; inconclusive = weak or mixed curves, or effect the other way; inactive = no such curve, though single readings can be large or run the other way; the % refers to the signal ratio)
Summary of the method: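 Antagonist mode: AR-bla HEK293 cells co-treated with test compounds and agonist R1881 for 16 h at 37C, 5% CO2. Beta-lactamase activity read as FRET fluorescence after 2 h room-temperature substrate loading.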

[14] = target: Androgen receptor (Homo sapiens) (UniProt P10275); test: qHTS assay to identify small molecule agonists of the androgen receptor (AR) signaling pathway using the MDA cell line (AID 743040; note: nearly all actives have a fitted effect of over 20% in size)
Summary of the method: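 Stable MMTV-luciferase reporter in MDA-kb2 cells; note the promoter carries GR as well as AR response elements. 16 h compound treatment, 37C, 0% CO2; ONE-Glo luminescence endpoint.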

[15] = target: Androgen receptor (Homo sapiens) (UniProt P10275); test: qHTS assay to identify small molecule antagonists of the androgen receptor (AR) signaling pathway using the MDA cell line (AID 743042; note: nearly all actives have a fitted effect of over 55% in size; note: potency is the fitted concentration of half-maximal effect)
Summary of the method: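 Antagonist mode: compounds plus R1881 agonist added to MDA-kb2 AR-luc cells, incubated 16 h at 37C. Luciferase reporter luminescence quantified, with multiplexed CellTiter-Fluor readout for cell viability.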

[16] = system: thyroid hormone receptor (rat, GH3 cells); test: qHTS assay to identify small molecule agonists of the thyroid receptor (TR) signaling pathway (AID 743066; calls by dose curve)
[17] = target: Estrogen receptor (Homo sapiens) (UniProt P03372); test: qHTS assay to identify small molecule antagonists of the estrogen receptor alpha (ER-alpha) signaling pathway (AID 743069; active = well fitted curve in the direction sought with a large enough effect in the signal ratio in the repeat runs, not every such curve was filed as active; inconclusive = weak or mixed curves, or effect the other way; inactive = no such curve, though single readings can be large or run the other way; the % refers to the signal ratio)
Summary of the method: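 Fluorescence intensity from a beta-lactamase FRET substrate served as the read-out. Cells: HEK293 with stably integrated ER-alpha-UAS-bla reporter. Agonist 17beta-estradiol was co-added with compounds; incubation 18 hr at 37C, substrate 2 hr at room temperature.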

[18] = target: Estrogen receptor (Homo sapiens) (UniProt P03372); test: qHTS assay to identify small molecule agonists of the estrogen receptor alpha (ER-alpha) signaling pathway using the BG1 cell line (AID 743079); note: nearly all actives have a fitted effect of over 20% in size; note: potency is the fitted concentration of half-maximal effect
[19] = qHTS assay to identify small molecule antagonists of the estrogen receptor alpha (ER-alpha) signaling pathway using the BG1 cell line (AID 743080; calls by dose curve;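 note: BG1 cells stimulated with 17beta-estradiol alongside compound; series mostly up to about 70 µM; nearly all actives have a fitted effect of over 25% in size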)
Summary of the method: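 After 5 days in phenol-red-free 10% charcoal-stripped FBS medium, BG1-Luc-4E2 cells were seeded, left 24 h at 37 C, co-treated with compounds and 17beta-estradiol for 21.5 h, then assayed for viability and luciferase.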

Chain of Androgen receptor (Homo sapiens) (P10275 whole entry, looked up): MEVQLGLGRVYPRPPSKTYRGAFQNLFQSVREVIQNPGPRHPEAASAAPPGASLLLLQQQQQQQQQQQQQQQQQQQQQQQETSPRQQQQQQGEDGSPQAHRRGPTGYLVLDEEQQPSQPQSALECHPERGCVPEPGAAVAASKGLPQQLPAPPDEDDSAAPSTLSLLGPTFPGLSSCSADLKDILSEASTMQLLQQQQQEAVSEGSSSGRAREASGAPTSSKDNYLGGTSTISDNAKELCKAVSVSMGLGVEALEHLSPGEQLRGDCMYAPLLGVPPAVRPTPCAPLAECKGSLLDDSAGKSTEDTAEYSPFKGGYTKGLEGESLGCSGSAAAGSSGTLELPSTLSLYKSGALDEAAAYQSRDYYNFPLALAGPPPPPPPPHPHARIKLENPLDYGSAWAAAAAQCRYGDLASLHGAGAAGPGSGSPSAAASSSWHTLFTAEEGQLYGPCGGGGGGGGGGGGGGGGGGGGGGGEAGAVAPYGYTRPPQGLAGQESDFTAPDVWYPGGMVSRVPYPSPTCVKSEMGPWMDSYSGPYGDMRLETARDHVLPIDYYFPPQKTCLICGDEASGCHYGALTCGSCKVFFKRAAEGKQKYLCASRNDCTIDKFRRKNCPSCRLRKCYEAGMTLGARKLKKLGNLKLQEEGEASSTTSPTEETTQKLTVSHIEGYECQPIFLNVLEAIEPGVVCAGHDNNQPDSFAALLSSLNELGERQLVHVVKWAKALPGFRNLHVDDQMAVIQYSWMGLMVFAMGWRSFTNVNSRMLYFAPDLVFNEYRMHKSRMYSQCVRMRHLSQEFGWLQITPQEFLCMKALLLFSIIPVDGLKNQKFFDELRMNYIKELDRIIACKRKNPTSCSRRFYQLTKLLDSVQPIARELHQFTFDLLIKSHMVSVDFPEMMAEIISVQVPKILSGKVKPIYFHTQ
Chain of Aromatase (Homo sapiens) (P11511 whole entry, looked up): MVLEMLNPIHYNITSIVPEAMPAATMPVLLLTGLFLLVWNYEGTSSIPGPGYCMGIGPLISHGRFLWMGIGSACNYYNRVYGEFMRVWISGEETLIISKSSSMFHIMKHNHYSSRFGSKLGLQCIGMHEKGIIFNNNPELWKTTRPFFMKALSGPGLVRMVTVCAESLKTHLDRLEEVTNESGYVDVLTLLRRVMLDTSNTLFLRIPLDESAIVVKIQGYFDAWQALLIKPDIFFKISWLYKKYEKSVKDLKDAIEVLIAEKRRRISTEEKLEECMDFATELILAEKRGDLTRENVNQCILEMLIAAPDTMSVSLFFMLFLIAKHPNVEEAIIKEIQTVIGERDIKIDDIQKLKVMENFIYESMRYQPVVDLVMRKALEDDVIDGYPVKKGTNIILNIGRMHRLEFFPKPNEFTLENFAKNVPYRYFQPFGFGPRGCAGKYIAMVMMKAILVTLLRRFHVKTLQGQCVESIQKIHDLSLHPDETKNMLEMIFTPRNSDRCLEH
Chain of Estrogen receptor (Homo sapiens) (P03372 whole entry, looked up): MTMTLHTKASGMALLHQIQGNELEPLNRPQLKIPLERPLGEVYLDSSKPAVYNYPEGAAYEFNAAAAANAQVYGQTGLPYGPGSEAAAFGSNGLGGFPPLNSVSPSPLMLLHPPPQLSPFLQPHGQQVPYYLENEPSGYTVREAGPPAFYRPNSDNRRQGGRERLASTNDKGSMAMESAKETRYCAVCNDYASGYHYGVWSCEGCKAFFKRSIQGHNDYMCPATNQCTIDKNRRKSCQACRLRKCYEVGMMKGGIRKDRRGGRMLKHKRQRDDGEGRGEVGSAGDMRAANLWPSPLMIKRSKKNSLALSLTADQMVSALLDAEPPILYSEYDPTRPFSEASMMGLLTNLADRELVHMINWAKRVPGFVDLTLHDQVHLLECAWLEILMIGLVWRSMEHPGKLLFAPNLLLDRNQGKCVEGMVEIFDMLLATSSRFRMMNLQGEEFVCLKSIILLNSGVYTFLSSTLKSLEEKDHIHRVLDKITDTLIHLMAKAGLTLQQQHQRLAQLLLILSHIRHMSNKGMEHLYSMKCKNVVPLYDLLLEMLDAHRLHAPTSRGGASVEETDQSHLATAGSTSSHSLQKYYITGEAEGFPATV

Row | SMILES | Potency [1] | Potency [2] | Potency [3] | Potency [4] | Potency [5] | Potency [6] | Potency [7] | Potency [8] | Potency [9] | Potency [10] | Potency (Aromatase (Homo sapiens)) | Potency [11] | Potency [12] | Potency [13] | Potency [14] | Potency [15] | outcome [16] | Potency [17] | Potency [18] | Potency [19]
1 | CCCCN(CCCC)C(=S)[S-].CCCCN(CCCC)C(=S)[S-].[Zn+2] | inactive | inactive | inactive | inactive | inactive | 18.8 µM (active) and 7.69 µM (active) | 13.3 µM (active) and 9.68 µM (active) | 19 µM (active) and 12.3 µM (active) | 30.1 µM [inconclusive] (active) | 21.1 µM (active) and 38.5 µM (active) | inactive | inactive |  |  |  |  |  |  |  | 
2 | CNC(C)Cc1ccc2c(c1)OCO2 (stereo not drawn) |  |  |  | inactive | inactive | inactive | inactive | inactive | inactive |  | inactive | inactive | inactive | inactive | inactive | inactive | inactive | inactive | inactive | inactive
3 | COP(=O)(OC)SCn1c(=O)oc2cc(Cl)cnc21 |  |  |  | inactive | inactive |  | inactive | inactive | inactive | inactive | 19.3 µM (active) |  | 49 µM (active) |  | inactive | 48.6 µM (active) | inactive | inactive | inactive | 
4 | CN(C)C(=S)S |  |  | 1.36 µM (active) and 2.17 µM (active) |  |  | inactive and 27.1 µM (active) and 2.73 µM (active) |  | inactive |  | inactive | 8.81 µM (active) and 607 nM (active) and 1.72 µM (active) | 14 µM (active) and 764 nM (active) and 4.86 µM (active) | inactive |  |  |  |  |  |  | 
5 | CC(=O)Nc1ccc2c(c1)Cc1ccccc1-2 |  |  | 62.1 µM (active) | inactive |  | inactive |  | inactive | inactive | inactive | inactive | inactive | inactive |  |  |  | inactive | inactive | 11 µM (active) | 
6 | Nc1ccccc1C(=O)OC/C=C/c1ccccc1 |  |  |  |  | inactive |  |  | inactive | inactive | inactive | inactive | inactive | inactive |  |  |  | inactive |  |  | 
7 | C[C@]12CC[C@@H]3c4ccc(OC(=O)N(CCCl)CCCl)cc4CC[C@H]3[C@@H]1CC[C@@H]2O |  |  |  | inactive | inactive | inactive | inactive | inactive |  | inactive | inactive | inactive | inactive |  |  |  | inactive |  |  | 
